Experimental data as given in PubChem BioAssay (Tox21).
“And” between values parts separate entries of the source, which are not always exact repeats. Identical values can stand only once. The source made the active and inactive calls. Unless noted, the call rests on the fitted dose curve; in most records, active means well fitted curve in the direction sought with a large enough effect in the repeat runs; inconclusive means weak or mixed curves; inactive means no such curve, though single readings can be large; an effect the other way counts as inactive or inconclusive.

Assays:
[1] = qHTS assay to identify small molecule antagonists of the thyroid receptor (TR) signaling pathway (AID 743065); further: nearly all actives have a fitted effect of over 55% in size; further: potency means the concentration at half of the fitted maximal effect; on activity, negative = inhibition: series mostly up to about 70 µM
Procedure, shortened: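 GH3.TRE-Luc rat pituitary cells carrying two TR response elements driving luciferase were plated for 4 h, given compound plus 1 nM T3 (final), and incubated 23.5 h at 37 C. ONE-Glo luminescence measured reporter inhibition; CellTiter-Fluor fluorescence tracked cytotoxicity.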

[2] = system: thyroid hormone receptor (rat, GH3 cells); test: qHTS assay to identify small molecule agonists of the thyroid receptor (TR) signaling pathway (AID 743066; calls by dose curve)
[3] = target: Estrogen receptor (Homo sapiens) (UniProt P03372); test: qHTS assay to identify small molecule antagonists of the estrogen receptor alpha (ER-alpha) signaling pathway (AID 743069; active means well fitted curve in the direction sought with a large enough effect in the signal ratio in the repeat runs, not every such curve was filed as active; inconclusive means weak or mixed curves, or effect the other way; inactive means no such curve, though single readings can be large or run the other way; the % refers to the signal ratio; further: potency means the concentration at half of the fitted maximal effect)
Procedure, shortened: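 Estradiol-stimulated ER-alpha-UAS-bla HEK293 cells, 18 hr compound exposure at 37C. LiveBLAzer B/G substrate, 2 hr RT, fluorescence read.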

[4] = qHTS assay to identify small molecule antagonists of the estrogen receptor alpha (ER-alpha) signaling pathway - cell viability counter screen (AID 743074; calls by dose curve;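 further: HEK293 cells carrying ER-alpha-UAS-bla reporter stimulated with 17beta-estradiol; nearly all actives have a fitted effect of over 45% in size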)
[5] = target: Estrogen receptor (Homo sapiens) (UniProt P03372); test: qHTS assay to identify small molecule agonists of the estrogen receptor alpha (ER-alpha) signaling pathway (AID 743075; calls by dose curve;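 further: HEK293 GripTite cells with ER-alpha and UAS-driven beta-lactamase reporter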)
[6] = target: Estrogen receptor (Homo sapiens) (UniProt P03372); test: qHTS assay to identify small molecule agonists of the estrogen receptor alpha (ER-alpha) signaling pathway using the BG1 cell line (AID 743079); further: nearly all actives have a fitted effect of over 20% in size; further: potency means the concentration at half of the fitted maximal effect
[7] = qHTS assay to identify small molecule antagonists of the estrogen receptor alpha (ER-alpha) signaling pathway using the BG1 cell line (AID 743080; calls by dose curve;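 further: BG1 cells stimulated with 17beta-estradiol alongside compound; series mostly up to about 70 µM; nearly all actives have a fitted effect of over 25% in size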)
Procedure, shortened: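 Seeding, 24 h rest, compound transfer from DMSO, 17beta-estradiol addition, 21.5 h incubation, CellTiter-Fluor (30 min, 37 C), then ONE-Glo (30 min, room temperature): this sequence was run on BG1-Luc-4E2 reporter cells.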

[8] = qHTS assay to identify small molecule antagonists of the estrogen receptor alpha (ER-alpha) signaling pathway using the BG1 cell line - cell viability counter screen (AID 743081);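 further: compound given together with 17beta-estradiol as the ER stimulus; nearly all actives have a fitted effect of over 45% in size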; further: potency means the concentration at half of the fitted maximal effect; on activity change, negative = cytotoxicity: series mostly up to about 70 µM
Aromatase (Homo sapiens) = Aromatase (Homo sapiens) (UniProt P11511); test: qHTS assay to identify aromatase inhibitors (AID 743083); further: nearly all actives have a fitted effect of over 55% in size; further: potency means the concentration at half of the fitted maximal effect; on activity, negative = inhibition: series mostly up to about 70 µM
[9] = qHTS assay to identify small molecule antagonists of the thyroid receptor (TR) signaling pathway - cell viability counter screen (AID 743064); further: nearly all actives have a fitted effect of over 50% in size; further: potency means the concentration at half of the fitted maximal effect
Procedure, shortened: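 GH3.TRE-Luc rat pituitary cells carrying a TRE-luciferase reporter were treated with compound plus 1 nM T3 (final) for 23.5 h at 37 °C. Viability was then read in the same wells by CellTiter-Fluor fluorescence after a further 30 min.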
On the % scale 0 is the no-effect control and ±100 the full control effect.

Chain of Aromatase (Homo sapiens) (P11511 whole entry, looked up): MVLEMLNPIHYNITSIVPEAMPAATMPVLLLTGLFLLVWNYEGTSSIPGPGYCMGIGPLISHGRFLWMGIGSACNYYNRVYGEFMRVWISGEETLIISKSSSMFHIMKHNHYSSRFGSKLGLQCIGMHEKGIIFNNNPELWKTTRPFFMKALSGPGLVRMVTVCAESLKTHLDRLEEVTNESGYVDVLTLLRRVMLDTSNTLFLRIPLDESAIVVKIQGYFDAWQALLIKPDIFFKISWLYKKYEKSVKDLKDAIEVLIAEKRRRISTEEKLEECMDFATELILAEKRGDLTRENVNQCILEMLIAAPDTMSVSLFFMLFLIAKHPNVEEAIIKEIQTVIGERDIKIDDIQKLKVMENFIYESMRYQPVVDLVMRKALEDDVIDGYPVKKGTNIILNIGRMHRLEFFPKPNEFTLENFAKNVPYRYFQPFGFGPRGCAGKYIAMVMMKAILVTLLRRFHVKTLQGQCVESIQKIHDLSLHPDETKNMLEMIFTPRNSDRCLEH
Chain of Estrogen receptor (Homo sapiens) (P03372 whole entry, looked up): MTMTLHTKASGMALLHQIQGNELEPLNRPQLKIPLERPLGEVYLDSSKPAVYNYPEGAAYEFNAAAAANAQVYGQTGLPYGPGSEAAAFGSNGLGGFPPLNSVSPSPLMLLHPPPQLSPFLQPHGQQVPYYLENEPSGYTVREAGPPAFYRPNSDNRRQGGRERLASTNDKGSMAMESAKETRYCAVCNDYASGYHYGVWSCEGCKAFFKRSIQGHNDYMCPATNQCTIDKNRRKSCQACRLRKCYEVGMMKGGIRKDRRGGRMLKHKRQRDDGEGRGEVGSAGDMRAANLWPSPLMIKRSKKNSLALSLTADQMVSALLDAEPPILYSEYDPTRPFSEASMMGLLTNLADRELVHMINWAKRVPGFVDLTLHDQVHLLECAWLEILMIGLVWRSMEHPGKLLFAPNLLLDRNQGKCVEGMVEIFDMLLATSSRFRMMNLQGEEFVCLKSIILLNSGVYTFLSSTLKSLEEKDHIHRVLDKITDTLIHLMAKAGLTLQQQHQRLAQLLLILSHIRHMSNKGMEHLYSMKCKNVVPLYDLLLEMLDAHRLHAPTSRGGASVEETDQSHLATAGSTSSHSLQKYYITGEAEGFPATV

C=CC1CC2C=CC1C2 (centres undefined)
inactive: Potency [1] | Potency [2] | Potency [3] | Potency [4] | Potency [5] | Potency [6] | Potency [7] | Potency [8] | Potency (Aromatase (Homo sapiens))

C=CC(=O)OCCOCCOC(=O)C=C
active: Potency [1] 68.9 µM | Potency [3] 61.9 µM [inconclusive] | Potency [6] 6.14 µM | Potency (Aromatase (Homo sapiens)) 13.7 µM
inactive: Potency [2] | Potency [5]

CC(C)CC(=O)C1C(=O)c2ccccc2C1=O
inactive: Potency [9] | Potency [4] | Potency [5] | Potency [6] | Potency [7] | Potency [8] | Potency (Aromatase (Homo sapiens))

C/C=C/C(=O)CC
inactive: Potency [1] | activation [2] 0.0391% [at 18 µM] | activity, negative = inhibition [3] 9.39% [at 15 µM] | activity, negative = cytotoxicity [4] -6.1% [at 15 µM] | activation [5] -0.96% [at 14.9 µM] | Potency [6] | Potency [7] | Potency [8] | Potency (Aromatase (Homo sapiens))

CC1=CC=C(C(C)C)CC1
inactive: Potency [9] | Potency [3] | Potency [4] | Potency [5] | Potency [6] | Potency [7] | Potency [8] | Potency (Aromatase (Homo sapiens))

C[Si](C)(CCCN)O[Si](C)(C)CCCN
inactive: Potency [9] | Potency [3] | Potency [4] | Potency [5] | Potency [6] | Potency [7] | Potency (Aromatase (Homo sapiens))

CC(=O)[O][Al]
inactive: Potency [9] | Potency [2] | Potency [4] | Potency [8] | Potency (Aromatase (Homo sapiens))

COc1cc(Cl)c(OC)cc1N
inactive: Potency [9] | Potency [8] | Potency (Aromatase (Homo sapiens))

CN(C)CCN(Cc1ccc(Cl)cc1)c1ccccn1
inactive: Potency [2] | Potency [4] | Potency [8] | Potency (Aromatase (Homo sapiens))
active: Potency [9] 11.4 µM

CCN(CC)CCOC(=O)C(Cc1cccc2ccccc12)CC1CCCO1 (centres undefined)
inactive: Potency [9] | Potency [4] | Potency [8] | Potency (Aromatase (Homo sapiens))

O=C(O)c1ccco1
inactive: Potency [1] | Potency [2] | Potency [3] | Potency [4] | Potency [5] | Potency [6] | Potency [7] | Potency [8] | Potency (Aromatase (Homo sapiens))

O=C(O)CC(=O)C(=O)O
inactive: Potency [9] | Potency [4] | Potency [8] | Potency (Aromatase (Homo sapiens))

CN(C)c1ccc(/C=C/c2ccc([N+](=O)[O-])cc2)cc1
inactive: activity change, negative = cytotoxic [9] 14.3% [at 8.44 µM] | activity, negative = cytotoxicity [4] -15.2% [at 6.72 µM] | activity change, negative = cytotoxicity [8] 18.2% [at 8.47 µM] | activity, negative = inhibition (Aromatase (Homo sapiens)) 68.2% [at 8.47 µM]

CCCCC(=O)OCC(=O)[C@H]1[C@H](C)C[C@H]2[C@@H]3C[C@H](F)C4=CC(=O)C=C[C@]4(C)[C@@]3(F)[C@@H](O)C[C@@]21C
inactive: Potency [9] | Potency [2] | Potency [5] | Potency [6] | Potency [8] | Potency (Aromatase (Homo sapiens))

CCN(CC)c1ccc2c(-c3ccccc3C(=O)O)c3ccc(=[N+](CC)CC)cc-3oc2c1
inactive: Potency [4] | Potency [5] | Potency [7]
active: Potency [9] 5.45 µM | Potency [8] 9.69 µM

CN(C)CCCN1c2ccccc2Sc2ccccc21
active: Potency [9] 2.85 µM
inactive: Potency [2] | Potency [4] | Potency [8] | Potency (Aromatase (Homo sapiens))

O=CC1CC=CCC1 (centres undefined)
inactive: Potency [1] | Potency [2] | Potency [3] | Potency [4] | Potency [5] | Potency [6] | Potency [7] | Potency [8] | Potency (Aromatase (Homo sapiens))

CCCCOC(=O)CCCCCCCC(=O)OCCCC
inactive: Potency [9] | Potency [2] | Potency [4] | Potency [8] | Potency (Aromatase (Homo sapiens))

COc1cc2c(cc1OC)C(C(C(=O)N(CCc1ccc(OC)c(OC)c1OC)CCc1ccc(OC)c(OC)c1OC)c1ccccc1)=NCC2 (centres undefined)
inactive: Potency [2] | Potency [4] | Potency (Aromatase (Homo sapiens))

O=S(c1cc(Cl)cc(Cl)c1O)c1cc(Cl)cc(Cl)c1O
inactive: Potency [2] | Potency [4] | Potency [5] | Potency [6] | Potency [7] | Potency [8] | Potency (Aromatase (Homo sapiens))

OC(CN1CCC(Cc2ccc(F)cc2)CC1)c1ccc(Cl)cc1 (centres undefined)
inactive: Potency [2] | Potency [4] | Potency [8] | Potency (Aromatase (Homo sapiens))

CCCCC1=NC2(CCCC2)C(=O)N1Cc1ccc(-c2ccccc2-c2nn[nH]n2)cc1
inactive: Potency [3] | Potency [4] | Potency [5] | Potency [6] | Potency [7] | Potency [8] | Potency (Aromatase (Homo sapiens))

CC(C)C[C@H]1C(=O)N2CCC[C@H]2[C@]2(O)O[C@](NC(=O)[C@@H]3C=C4c5cccc6[nH]c(Br)c(c56)C[C@H]4N(C)C3)(C(C)C)C(=O)N12
inactive: Potency [2] | Potency [4] | Potency [8]
active: Potency [1] 13.3 µM and 16.4 µM

COc1cc(Cl)ccc1Oc1ccc(Cl)cc1Cl
active: Potency [1] 52.9 µM
inactive: Potency [2] | Potency [4] | Potency [5] | Potency [6] | Potency [8] | Potency (Aromatase (Homo sapiens))

O=C(Cl)c1cc(C(=O)Cl)cc(C(=O)Cl)c1
inactive: Potency [2] | Potency [3] | Potency [4] | Potency [5] | Potency [6] | Potency [7] | Potency [8]

O=C(O)c1ccc(-n2nc(-c3ccccc3O)nc2-c2ccccc2O)cc1
active: Potency [1] 29.8 µM | Potency [3] 16.9 µM [inconclusive]
inactive: Potency [4] | Potency [5] | Potency [8]
